# In PubChem BioAssay (NCI):
# About 83,000 compounds went through this panel and 20% of them were active in at least one assay; those are over-represented in the sample as a whole.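 Compound tested at a single concentration for 48 hours in 96-well plates; a percent growth value below 10 was scored as active.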 A number with no mark means an inactive call. Calls of active or inactive are those of the source.
# System: HCT-116 colon
# Assay: NCI-60 one-dose screen, 48 h (100 = growth as untreated, 0 = no growth, -100 = all killed)
# Details: 10 µM unless noted
row,SMILES,growth
1,O=S(=O)(NCCCNc1cc(-c2cn(-c3ccccc3)nc2-c2cccc(O)c2)ccn1)c1ccc(Cl)cc1,15%
2,COc1ccc(-c2nc3sccn3c2-c2ccnc(NCCCNS(=O)(=O)c3ccc(C)cc3)n2)cc1,25%
3,O=C1c2ccccc2C(=O)c2c1oc1oc3c(c(=O)c21)c(=O)n(-c1ccccc1)c1ccccc31,41.7%
4,C#CCC1(c2ccc(F)c(F)c2)NS(=O)(=O)c2ccccc21 (stereo not drawn),95.5%
5,Cc1nc(Nc2cccnc2)sc1C(=O)/C=C/c1ccc(F)cc1,3.7% (active)
6,CCC#CC[C@H]1C/C=C2/C(=O)C=C[C@@H]2C/C=C\CCCC(=O)O1,-70.9% (active)
7,CNC(=O)Cc1nc(-c2cccc(NS(=O)(=O)c3c(F)cccc3F)c2F)c(-c2ccnc(Nc3ccccc3)n2)s1,9.43% (active)
8,CC(=O)Nc1ccc2c(c1)/C(=C\C=C/c1ccc([N+](C)(C)C)cc1)c1ccccc1-2,70.3%
9,COc1cc(OC)cc(-c2n[nH]nc2-c2ccc3c(c2)OCO3)c1,15.7%
10,O=C1CCC/C=C\C[C@H]2C=CC(=O)/C2=C/C[C@H](C/C=C\CC(F)(F)F)O1,-51.4% (active)
11,O=C(Nc1cccc(Cl)c1)c1cc([N+](=O)[O-])ccc1O,45.9%
12,O=C1N=C(c2c(-c3[nH]c(=O)c4ccc(Br)cc4c3O)c(O)c3ccccc3c2O)C(=O)c2cc(Br)ccc21,-21.7% (active)
13,COc1cc(-n2nc(C(=O)Nc3ccc(C(=O)O)cc3)nc2-c2ccccc2)cc(OC)c1OC,91.7%
14,COc1ccc(OC)c(-c2ccc(-c3ccccc3N)c3[nH]c4ccccc4c23)c1,61.6%
15,COc1ccc(S(=O)(=O)Nc2cc(/C=C\c3cc(OC)c(OC)c(OC)c3)cc(OC)c2OC)cc1OC,15.6%
16,Cc1cc(NC(=O)COC(=O)c2sc3cc(F)ccc3c2Cl)no1,103%
17,Nc1c(C(=O)Nc2cccc(C(F)(F)F)c2)sc2nc3c(cc12)C(O)CCC3 (stereo not drawn),35.2%
18,CC(=O)C1CCC(C)=CC1=O (stereo not drawn),103%
19,COc1ccc(-c2nc3sccn3c2-c2ccnc(NCCCNS(=O)(=O)c3ccc(F)cc3)n2)cc1,8.56% (active)
20,COc1cc(-c2csc(NC(=O)Nc3ccc(Cl)cc3Cl)n2)cc(OC)c1OC,19.3%

row,SMILES,growth
1,CCSc1nnc(Nc2ccc(C(C)C)cc2)s1,72.3%
2,CCOC(=O)CC/C(C)=N\Nc1ccc([N+](=O)[O-])cc1,48.7%
3,Cc1ccc2c(c1)C(=O)C(c1c(-c3[nH]c(=O)c4ccc(C)cc4c3O)c(O)c3ccccc3c1O)=NC2=O,12.9%
4,CN(C)CCCNC(=O)C(c1ccccc1)c1ccccc1,94.3%
5,COc1ccc(-c2nnc(COc3ccc(NC(=O)Nc4ccc(Cl)c(C(F)(F)F)c4)cc3F)o2)cc1,4.43% (active)
6,O=c1oc2cc(OS(=O)(=O)c3ccc(F)cc3)ccc2c2c1CCCCC2,54.4%
7,Nc1nc(-c2ccccc2)cs1,94.8%
8,COc1ccc(C(=O)/C=C/c2cccc([N+](=O)[O-])c2)c(OC)c1,-80.1% (active)
9,C=CCOc1cccc(/C=C/C(=O)c2sc(Nc3cccnc3)nc2C)c1,20.3%
10,Cc1cc(Nc2nc(C(=O)Nc3ccccc3)nc3ccccc23)n[nH]1,45.6%
11,CC1CCN(C(=O)CSc2nc3sc4c(c3c(=O)[nH]2)CCCC4)CC1,112%
12,COc1ccc(-c2nc(-c3nc4ccc(F)cc4[nH]3)cc3c2[nH]c2ccccc23)cc1,25.3%
13,CC/C=C\C[C@H](O)C/C=C1/C(=O)C(Cl)=C[C@@H]1C/C=C\CCCC(=O)O,-88.6% (active)
14,O=c1[nH]c2ccccc2cc1-c1nnc(Cc2ccccc2)o1,7.52% (active)
15,COc1ccc(C2CC(c3cccs3)=NN2c2ccc(S(=O)(=O)NC(=O)Nc3ccc(C)cc3)cc2)cc1 (stereo not drawn),85.1%
16,CCSc1nnc(NC(=O)COc2ccc(Cl)cc2C)s1,103%
17,COc1ccc(Cn2c(SC)nc(=O)n(Cc3ccc(Cl)cc3)c2=O)cc1,93.9%
18,O=C(Nc1ccc(Br)c(Cl)c1)c1cc(F)ccc1O,-21.8% (active)
19,O=C(CCl)NCCNc1nccc(Nc2ccc(S(=O)(=O)Nc3ccccn3)cc2)n1,-44.6% (active)

# System: HCC-2998 colon
# Assay: as above
# Details: 10 µM unless noted
row,SMILES,growth
1,O=S(=O)(NCCCNc1cc(-c2cn(-c3ccccc3)nc2-c2cccc(O)c2)ccn1)c1ccc(Cl)cc1,-44.9% (active)
2,COc1ccc(-c2nc3sccn3c2-c2ccnc(NCCCNS(=O)(=O)c3ccc(C)cc3)n2)cc1,25.9%
3,O=C1c2ccccc2C(=O)c2c1oc1oc3c(c(=O)c21)c(=O)n(-c1ccccc1)c1ccccc31,42.9%
4,C#CCC1(c2ccc(F)c(F)c2)NS(=O)(=O)c2ccccc21 (stereo not drawn),102%
5,Cc1nc(Nc2cccnc2)sc1C(=O)/C=C/c1ccc(F)cc1,83.4%
6,CCC#CC[C@H]1C/C=C2/C(=O)C=C[C@@H]2C/C=C\CCCC(=O)O1,-67% (active)
7,CNC(=O)Cc1nc(-c2cccc(NS(=O)(=O)c3c(F)cccc3F)c2F)c(-c2ccnc(Nc3ccccc3)n2)s1,84.6%
8,CC(=O)Nc1ccc2c(c1)/C(=C\C=C/c1ccc([N+](C)(C)C)cc1)c1ccccc1-2,114%
9,COc1cc(OC)cc(-c2n[nH]nc2-c2ccc3c(c2)OCO3)c1,31.9%
10,O=C1CCC/C=C\C[C@H]2C=CC(=O)/C2=C/C[C@H](C/C=C\CC(F)(F)F)O1,-83.7% (active)
11,O=C(Nc1cccc(Cl)c1)c1cc([N+](=O)[O-])ccc1O,29.2%
12,O=C1N=C(c2c(-c3[nH]c(=O)c4ccc(Br)cc4c3O)c(O)c3ccccc3c2O)C(=O)c2cc(Br)ccc21,-44.3% (active)
13,COc1cc(-n2nc(C(=O)Nc3ccc(C(=O)O)cc3)nc2-c2ccccc2)cc(OC)c1OC,97.9%
14,COc1ccc(OC)c(-c2ccc(-c3ccccc3N)c3[nH]c4ccccc4c23)c1,102%
15,COc1ccc(S(=O)(=O)Nc2cc(/C=C\c3cc(OC)c(OC)c(OC)c3)cc(OC)c2OC)cc1OC,21.1%
16,Cc1cc(NC(=O)COC(=O)c2sc3cc(F)ccc3c2Cl)no1,112%
17,Nc1c(C(=O)Nc2cccc(C(F)(F)F)c2)sc2nc3c(cc12)C(O)CCC3 (stereo not drawn),78.8%
18,CC(=O)C1CCC(C)=CC1=O (stereo not drawn),103%
19,COc1ccc(-c2nc3sccn3c2-c2ccnc(NCCCNS(=O)(=O)c3ccc(F)cc3)n2)cc1,52%
20,COc1cc(-c2csc(NC(=O)Nc3ccc(Cl)cc3Cl)n2)cc(OC)c1OC,60.1%

row,SMILES,growth
1,CCSc1nnc(Nc2ccc(C(C)C)cc2)s1,92.7%
2,CCOC(=O)CC/C(C)=N\Nc1ccc([N+](=O)[O-])cc1,60.4%
3,Cc1ccc2c(c1)C(=O)C(c1c(-c3[nH]c(=O)c4ccc(C)cc4c3O)c(O)c3ccccc3c1O)=NC2=O,62%
4,CN(C)CCCNC(=O)C(c1ccccc1)c1ccccc1,99.1%
5,COc1ccc(-c2nnc(COc3ccc(NC(=O)Nc4ccc(Cl)c(C(F)(F)F)c4)cc3F)o2)cc1,13.8%
6,O=c1oc2cc(OS(=O)(=O)c3ccc(F)cc3)ccc2c2c1CCCCC2,69.8%
7,Nc1nc(-c2ccccc2)cs1,104%
8,COc1ccc(C(=O)/C=C/c2cccc([N+](=O)[O-])c2)c(OC)c1,36.6%
9,C=CCOc1cccc(/C=C/C(=O)c2sc(Nc3cccnc3)nc2C)c1,86.5%
10,Cc1cc(Nc2nc(C(=O)Nc3ccccc3)nc3ccccc23)n[nH]1,84.3%
11,CC1CCN(C(=O)CSc2nc3sc4c(c3c(=O)[nH]2)CCCC4)CC1,120%
12,COc1ccc(-c2nc(-c3nc4ccc(F)cc4[nH]3)cc3c2[nH]c2ccccc23)cc1,30.9%
13,CC/C=C\C[C@H](O)C/C=C1/C(=O)C(Cl)=C[C@@H]1C/C=C\CCCC(=O)O,76.4%
14,O=c1[nH]c2ccccc2cc1-c1nnc(Cc2ccccc2)o1,78.9%
15,COc1ccc(C2CC(c3cccs3)=NN2c2ccc(S(=O)(=O)NC(=O)Nc3ccc(C)cc3)cc2)cc1 (stereo not drawn),109%
16,CCSc1nnc(NC(=O)COc2ccc(Cl)cc2C)s1,131%
17,COc1ccc(Cn2c(SC)nc(=O)n(Cc3ccc(Cl)cc3)c2=O)cc1,103%
18,O=C(Nc1ccc(Br)c(Cl)c1)c1cc(F)ccc1O,14.7%
19,O=C(CCl)NCCNc1nccc(Nc2ccc(S(=O)(=O)Nc3ccccn3)cc2)n1,99.7%
